This is an account of results in PubChem BioAssay (EPA / NIEHS).

Activity calls are given as the source filed them. The calls were made as follows: active = hit-call score of the fitted dose curve at least 0.9, where 1 is the maximum; inactive = score below 0.9.

Holding throughout (details): mRNA level, 48 h; actives raise or lower the signal
Read-out in experiment [1]: ABC Transporter (ABCC2), ABCC2 (gene 1244)
As to the kind of experiment: LTEA_HepaRG_ABCC2: Life Technologies and Expression Analysis (LTEA) Assay for ABC Transporter (ABCC2) using HepaRG (AID 2283464). The gist of the method:
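Endpoint is ABCC2 transcript level from qRT-PCR, normalized to three housekeeping genes and fitted bidirectionally relative to DMSO. Human HepaRG cells received test chemical for 48 h at up to 100 uM (8 points, half-log steps, 0.5% DMSO), duplicate wells.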

Read-out in experiment [2]: Broad substrate specificity ATP-binding cassette transporter ABCG2 (Homo sapiens) (UniProt Q9UNQ0)
As to the kind of experiment: LTEA_HepaRG_ABCG2: Life Technologies and Expression Analysis (LTEA) Assay for ABC Transporter (ABCG2) using HepaRG (AID 2283465). Summed up:
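HepaRG, 48 h exposure, 8-pt half-log series from 100 uM, 0.5% DMSO vehicle, duplicates. Readout: ABCG2 transcript by qRT-PCR (Fluidigm array), housekeeping-normalized; bidirectional curve fit relative to DMSO baseline.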

Read-out in experiment [3]: ATP-citrate lyase (ACLY), ACLY (gene 47)
As to the kind of experiment: LTEA_HepaRG_ACLY: Life Technologies and Expression Analysis (LTEA) Assay for ATP-citrate lyase (ACLY) using HepaRG (AID 2283466). Summed up: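 qRT-PCR readout of ACLY transcript after 48 h chemical treatment of HepaRG cells; expression normalized to three housekeeping genes. Eight-point half-log series, highest 100 uM, 0.5% DMSO vehicle. Gain or loss fitted against DMSO baseline.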

Read-out in experiment [4]: Peroxisomal acyl-coenzyme A oxidase 1 (ACOX1) gene, ACOX1 (gene 51)
As to the kind of experiment: LTEA_HepaRG_ACOX1: Life Technologies and Expression Analysis (LTEA) Assay for Peroxisomal acyl-coenzyme A oxidase 1 (ACOX1) gene using HepaRG (AID 2283467). The gist of the method:
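HepaRG, 48 h chemical exposure, 8-pt half-log series from 100 uM top, 0.5% DMSO vehicle, duplicates. Readout: ACOX1 mRNA by Fluidigm qRT-PCR, housekeeping-normalized; bidirectional fit vs DMSO baseline.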

Read-out in experiment [5]: Alkaline Phosphatase, Placental (ALPP) gene, ALPP (gene 250)
As to the kind of experiment: LTEA_HepaRG_ALPP: Life Technologies and Expression Analysis (LTEA) Assay for Alkaline Phosphatase, Placental (ALPP) gene using HepaRG (AID 2283468).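 As to AC50: differentiated human HepaRG liver cells in serum-free induction medium.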 Summed up:
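ALPP transcript level, measured by qRT-PCR and normalized to three housekeeping genes (ACTB, GAPDH, POLR2A), after 48 h dosing of differentiated HepaRG in serum-free induction medium. Top concentration 100 uM with half-log dilutions (8 points, 0.5% DMSO, duplicates); bidirectional fitting relative to DMSO.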

Read-out in experiment [6]: Bcl-2 (BAX) gene, BAX (gene 581)
As to the kind of experiment: LTEA_HepaRG_BAX: Life Technologies and Expression Analysis (LTEA) Assay for Bcl-2 (BAX) gene using HepaRG (AID 2283470). Summed up:
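qRT-PCR read-out of BAX mRNA, normalized to three housekeeping genes, after 48 h chemical exposure of human HepaRG cells in serum-free induction medium; eight-point half-log series, top 100 uM, 0.5% DMSO vehicle; bidirectional fit versus DMSO.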

Read-out in experiment [7]: adenosine kinase (ADK) gene, ADK (gene 132)
Kind of experiment: LTEA_HepaRG_ADK: Life Technologies and Expression Analysis (LTEA) Assay for adenosine kinase (ADK) gene using HepaRG (AID 2283471). The gist of the method: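 Following 48 h exposure of HepaRG cells in 0.5% DMSO (top concentration 100 uM, duplicate wells), ADK mRNA induction or suppression was measured by qRT-PCR, normalised to ACTB/GAPDH/POLR2A, and fitted bidirectionally relative to vehicle.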

Read-out in experiment [8]: Alpha-fetoprotein (AFP) gene, AFP (gene 174)
Kind of experiment: LTEA_HepaRG_AFP: Life Technologies and Expression Analysis (LTEA) Assay for Alpha-fetoprotein (AFP) gene using HepaRG (AID 2283472). The gist of the method: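 qRT-PCR (Fluidigm TaqMan) readout of AFP transcript, normalized to three housekeeping genes, fitted bidirectionally against 0.5% DMSO baseline. HepaRG cells received chemicals for 48 h in serum-free induction medium, top concentration 100 uM, half-log steps.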

Read-out in another experiment: BCL2L11 (gene 10018)
As to the kind of experiment: LTEA_HepaRG_BCL2L11: Life Technologies and Expression Analysis (LTEA) Assay for Bcl-2 (BCL2L11) gene using HepaRG (AID 2283473). Summed up:
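BCL2L11 transcript levels are measured by Fluidigm qRT-PCR, normalized to three housekeeping genes. HepaRG cultures were plated 48 h, then treated 48 h with test chemical (top 100 uM, half-log, 0.5% DMSO vehicle); curves were fitted bidirectionally against DMSO.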

Read-out in experiment [9]: Apolipoprotein A-V (APOA5) gene, APOA5 (gene 116519)
As to the kind of experiment: LTEA_HepaRG_APOA5: Life Technologies and Expression Analysis (LTEA) Assay for Apolipoprotein A-V (APOA5) gene using HepaRG (AID 2283474). Summed up:
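APOA5 transcript levels were quantified by qRT-PCR, normalized to three housekeeping genes, after 48 h chemical treatment of HepaRG cells (8 points, 100 uM maximum, half-log steps, 0.5% DMSO). Curves fitted in both directions against vehicle.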

Read-out in experiment [10]: Apoptosis regulator Bcl-2 (Homo sapiens) (UniProt P10415)
Kind of experiment: LTEA_HepaRG_BCL2: Life Technologies and Expression Analysis (LTEA) Assay for Bcl-2 gene using HepaRG (AID 2283475). Summed up: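 qRT-PCR read-out (Fluidigm TaqMan) of BCL2 transcript, normalised to three housekeeping genes, after 48 h chemical exposure of HepaRG cells; 8-point half-log series, top 100 uM, 0.5% DMSO vehicle. Gain or loss of signal fitted relative to DMSO baseline.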

Read-out in experiment [11]: Bcl-2 (BID) gene, BID (gene 637)
Kind of experiment: LTEA_HepaRG_BID: Life Technologies and Expression Analysis (LTEA) Assay for Bcl-2 (BID) gene using HepaRG (AID 2283476). The gist of the method: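 HepaRG, 48 h exposure, 8-pt half-log series, top 100 uM, 0.5% DMSO vehicle, duplicates. Readout: BID mRNA by TaqMan qRT-PCR; housekeeping-normalized; bidirectional curve fit vs DMSO baseline.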

Read-out in the next experiment: Caspase-3 (Homo sapiens) (UniProt P42574)
As to the kind of experiment: LTEA_HepaRG_CASP3: Life Technologies and Expression Analysis (LTEA) Assay for cysteine-aspartic acid protease (CASP3) using HepaRG (AID 2283477). The gist of the method: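 Expression of CASP3 was quantified by TaqMan qRT-PCR against three housekeeping genes (ACTB, GAPDH, POLR2A), bidirectionally versus 0.5% DMSO. HepaRG cultures received compounds in duplicate, top 100 uM with half-log steps, for 48 h in serum-free induction medium.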

Read-out in experiment [12]: Cytochrome P450 (CYP24A1), CYP24A1 (gene 1591)
Kind of experiment: LTEA_HepaRG_CYP24A1: Life Technologies and Expression Analysis (LTEA) Assay for Cytochrome P450 (CYP24A1) using HepaRG (AID 2283478). Summed up: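 mRNA of CYP24A1 quantified by TaqMan qRT-PCR (ACTB/GAPDH/POLR2A normalization) after 48 h chemical exposure of HepaRG cells, top concentration 100 uM, half-log steps, 0.5% DMSO vehicle, duplicates. Curves fitted bidirectionally against DMSO baseline.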

Read-out in experiment [13]: Cytochrome P450 (CYP1A2), CYP1A2 (gene 1544)
As to the kind of experiment: LTEA_HepaRG_CYP1A2: Life Technologies and Expression Analysis (LTEA) Assay for Cytochrome P450 (CYP1A2) using HepaRG (AID 2283479). Summed up: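 CYP1A2 transcript measured by TaqMan qRT-PCR against three housekeeping genes after 48-hour chemical exposure of HepaRG cells. Eight-point half-log series topping at 100 uM in 0.5% DMSO, duplicates; gain or loss fitted relative to vehicle.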

Read-out in experiment [14]: cysteine-aspartic acid protease (CASP8), CASP8 (gene 841)
As to the kind of experiment: LTEA_HepaRG_CASP8: Life Technologies and Expression Analysis (LTEA) Assay for cysteine-aspartic acid protease (CASP8) using HepaRG (AID 2283480). Summed up: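 qRT-PCR readout of CASP8 mRNA, normalized to three housekeeping genes, after 48 h chemical exposure of HepaRG cells; 8-point half-log series, top 100 uM, 0.5% DMSO vehicle. Bidirectional curve fitting against DMSO baseline.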

Read-out in experiment [15]: Cytochrome P450 2C19 (Homo sapiens) (UniProt P33261)
As to the kind of experiment: LTEA_HepaRG_CYP2C19: Life Technologies and Expression Analysis (LTEA) Assay for CYP2C19 using HepaRG (AID 2283482). Summed up: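 CYP2C19 transcript levels by qRT-PCR, normalized to three housekeeping genes, in HepaRG cells after 48 h chemical exposure. Eight-point half-log series topping at 100 uM, 0.5% DMSO vehicle. Increases and decreases both fitted against DMSO.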

Read-out in a further experiment: CYP2C8 (gene 1558)
As to the kind of experiment: LTEA_HepaRG_CYP2C8: Life Technologies and Expression Analysis (LTEA) Assay for CYP2C8 using HepaRG (AID 2283483). Summed up:
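HepaRG (human liver line), 48 h chemical exposure, 8-pt half-log series from 100 uM, 0.5% DMSO vehicle. Readout: CYP2C8 transcript by qRT-PCR, housekeeping-normalized. Bidirectional fit vs DMSO baseline.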

Read-out in experiment [16]: Cytochrome P450 (CYP2B6), CYP2B6 (gene 1555)
As to the kind of experiment: LTEA_HepaRG_CYP2B6: Life Technologies and Expression Analysis (LTEA) Assay for Cytochrome P450 (CYP2B6) using HepaRG (AID 2283481). The gist of the method:
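CYP2B6 transcript level quantified by qRT-PCR against three housekeeping genes, fitted bidirectionally relative to DMSO. HepaRG cultures received chemicals for 48 h, 8-point half-log series from 100 uM in 0.5% DMSO, duplicate wells, serum-free induction medium.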

Read-out in experiment [17]: Bcl-2 (BAD) gene, BAD (gene 572)
Kind of experiment: LTEA_HepaRG_BAD: Life Technologies and Expression Analysis (LTEA) Assay for Bcl-2 (BAD) gene using HepaRG (AID 2283469). Summed up:
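HepaRG, 48 h exposure, 8-pt half-log curve from 100 uM in 0.5% DMSO, duplicates. Readout: TaqMan qRT-PCR for BAD mRNA, housekeeping-normalised (ACTB/GAPDH/POLR2A); gain or loss fitted against DMSO baseline.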

Chain of Cytochrome P450 2C19 (Homo sapiens) (P33261 whole entry, looked up): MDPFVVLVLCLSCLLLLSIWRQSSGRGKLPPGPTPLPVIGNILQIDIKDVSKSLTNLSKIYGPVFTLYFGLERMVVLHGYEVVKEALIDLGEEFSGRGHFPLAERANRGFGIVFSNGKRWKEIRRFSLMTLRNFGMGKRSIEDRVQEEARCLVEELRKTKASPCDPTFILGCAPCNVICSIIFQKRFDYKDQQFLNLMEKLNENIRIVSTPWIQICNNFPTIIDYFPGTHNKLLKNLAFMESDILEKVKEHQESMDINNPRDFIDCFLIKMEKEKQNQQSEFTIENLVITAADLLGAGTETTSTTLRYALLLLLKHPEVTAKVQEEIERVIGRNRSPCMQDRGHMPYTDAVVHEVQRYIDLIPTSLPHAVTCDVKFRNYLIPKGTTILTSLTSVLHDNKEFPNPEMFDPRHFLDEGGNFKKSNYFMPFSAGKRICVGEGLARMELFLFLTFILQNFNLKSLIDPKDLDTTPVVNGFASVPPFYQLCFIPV
Chain of Caspase-3 (Homo sapiens) (P42574 whole entry, looked up): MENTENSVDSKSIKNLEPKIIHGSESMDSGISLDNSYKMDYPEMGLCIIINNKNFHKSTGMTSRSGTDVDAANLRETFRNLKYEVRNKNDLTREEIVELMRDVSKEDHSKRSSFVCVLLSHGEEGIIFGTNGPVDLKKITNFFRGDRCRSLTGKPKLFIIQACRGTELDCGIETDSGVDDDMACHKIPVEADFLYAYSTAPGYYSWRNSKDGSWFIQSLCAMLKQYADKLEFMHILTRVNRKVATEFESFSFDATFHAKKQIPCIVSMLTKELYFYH
Chain of Broad substrate specificity ATP-binding cassette transporter ABCG2 (Homo sapiens) (Q9UNQ0 whole entry, looked up): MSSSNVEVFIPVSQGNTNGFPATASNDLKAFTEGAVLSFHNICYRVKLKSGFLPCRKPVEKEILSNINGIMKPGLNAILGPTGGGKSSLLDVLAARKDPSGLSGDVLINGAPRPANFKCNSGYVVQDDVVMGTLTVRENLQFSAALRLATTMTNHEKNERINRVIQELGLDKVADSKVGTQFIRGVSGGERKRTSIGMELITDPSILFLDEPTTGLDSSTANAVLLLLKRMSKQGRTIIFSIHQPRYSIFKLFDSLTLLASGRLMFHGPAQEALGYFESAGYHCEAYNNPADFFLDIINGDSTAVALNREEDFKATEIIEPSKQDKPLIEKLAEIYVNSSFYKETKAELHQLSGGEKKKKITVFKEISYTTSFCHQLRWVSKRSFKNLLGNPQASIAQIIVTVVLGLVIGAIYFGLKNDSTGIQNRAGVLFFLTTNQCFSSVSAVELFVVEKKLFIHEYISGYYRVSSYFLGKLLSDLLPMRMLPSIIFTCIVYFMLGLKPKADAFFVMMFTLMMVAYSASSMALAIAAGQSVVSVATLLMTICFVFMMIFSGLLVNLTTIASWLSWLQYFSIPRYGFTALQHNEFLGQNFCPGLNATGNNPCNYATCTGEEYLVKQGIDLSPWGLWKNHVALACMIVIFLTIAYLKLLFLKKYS
Chain of Apoptosis regulator Bcl-2 (Homo sapiens) (P10415 whole entry, looked up): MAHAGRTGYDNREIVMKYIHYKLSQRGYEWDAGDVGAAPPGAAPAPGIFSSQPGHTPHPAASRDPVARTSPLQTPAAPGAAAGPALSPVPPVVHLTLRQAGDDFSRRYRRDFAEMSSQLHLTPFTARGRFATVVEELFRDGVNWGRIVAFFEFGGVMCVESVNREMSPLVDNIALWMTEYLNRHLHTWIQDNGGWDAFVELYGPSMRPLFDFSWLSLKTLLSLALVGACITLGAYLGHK

Consider `Clc1ccc(Cl)c(Cl)c1`, for which the molecule was classed as inactive in experiment [1], in [2], in experiment [3], in experiment [4], in [6] and in experiment [7]. Also, the result (with BCL2L11 (gene 10018); in [10]; in experiment [12]; in [13]; in [14]; in [15]) was inactive. Moreover, the result with CYP2C8 (gene 1558) was inactive. In addition, the AC50 in experiment [5] was 9.92 µM (active); in [8] it was 50 µM (active); in [9] it was 50 µM (active); in experiment [11] it was 50 µM (active); in the experiment with Caspase-3 (Homo sapiens), 50 µM (active).

Take `C1=Cc2cccc3cccc1c23`: the result in experiment [1], in experiment [2], in experiment [3], in experiment [4], in [5] and in experiment [6] was inactive. Also, the call (in [7]; in experiment [8]; with BCL2L11 (gene 10018); in [9]; in experiment [10]; in experiment [11]) was inactive. The molecule was called inactive (with Caspase-3 (Homo sapiens); in experiment [12]; in experiment [14]; in experiment [15]; in the experiment with CYP2C8 (gene 1558)). Moreover, the results for the AC50 in [13] and in [16] were 24.9 µM (active) and 37.8 µM (active), respectively.

With `Nc1cc(Cl)cc(C(=O)O)c1Cl`, the result in experiment [1], in experiment [2], in experiment [3], in [4], in experiment [5] and in [17] was inactive. The outcome (in experiment [6]; in experiment [7]; in the experiment with BCL2L11 (gene 10018); in [9]; in [11]; with Caspase-3 (Homo sapiens)) was inactive. Also, the outcome (in [12]; in [14]; in [15]; with CYP2C8 (gene 1558)) was inactive. Further, the AC50 in experiment [13] was 50 µM (active).

As to `COC(=O)Nc1nc2ccccc2[nH]1`, the molecule was called inactive in [1], in [2], in experiment [3], in experiment [4], in experiment [5] and in [17]. Also, the call (in experiment [6]; in [7]; in experiment [8]; with BCL2L11 (gene 10018); in [9]; in [11]) was inactive. In addition, the outcome (with Caspase-3 (Homo sapiens); in experiment [14]; in experiment [15]; in the experiment with CYP2C8 (gene 1558)) was inactive. Further, in experiment [13], the AC50 was 31.8 µM (active).

Broadly, the AC50 is the concentration giving half of the maximal activity seen.
